In all, about 220,000 compounds went through this assay and about 5,700 (2.6%) were called active. Roughly 18% stayed inconclusive and do not appear here. The sample holds actives, similar compounds and a random draw of the others, so the mix is not that of the screen. The call rests on the fitted dose curve; in most records, active means well fitted inhibition curve with a large enough effect; inconclusive means small, poorly fitted or top-dose-only effect; inactive means no such curve, though single readings can be large or run the other way.
Each compound was assayed against Lysine-specific demethylase 5B (Homo sapiens) (UniProt Q9UGL1) (assay: Primary screen for KDM5B Histone Demethylases FDH-coupled qHTS). Settings: FDH-coupled NADH fluorescence (FDH is formaldehyde dehydrogenase); series mostly up to 57.7 µM; activity change, negative = inhibition: at the top concentration.
Text: Assay Submitter (PI): Qin Yan, Ph.D. (Yale University) and Xiaodong Cheng, Ph.D. (MD Anderson) This project was funded as part of the NCI NEXT Program and Chemical Biology Consortium (CBC) The histone demethylases, KDM5A and KDM5B catalyze the demethylation of lysine 4 on histone H3 (H3K4me3/2). They are overexpressed in a variety of cancers and have been implicated in cancer cell growth, metastasis, drug resistance, and tumor growth. KDM5A is amplified and overexpressed in breast and gastric cancer; and is translocated in leukemia. While KDM5B is highly expressed in human mammary tumors and breast cancer cell lines, but not in normal adult breast tissue. Moreover, knockdown of KDM5B leads to upregulation of tumor suppressor genes, including BRCA1. The goal of this project is to employ qHTS to identify selective small molecule inhibitors of KDM5A/B demethylase activity to better understand the role of KDM5 in cancer and to develop novel therapies. We employed an FDH-coupled assay previously reported by Sakurai et al. to monitor in vitro KDM5 demethylase activity. Compounds showing dose response inhibition are re-acquired, validated, and tested for non-specific interference with the formaldehyde dehydrogenase (FDH) counterscreen. True inhibitors are validated using an AlphaLisa secondary screen, which employs an H3K4(me2-1)-specific antibody to monitor demethylation of a biotin-tagged H3K4(me3) peptide substrate. Inhibitors are profiled against KDM4A and KDM6A AlphaLisa counterscreens to determine level of demethylase specificity; and against the TruHits counterscreen to eliminate non-specific inhibitory activity on the AlphaLISA detection method. Selective inhibitors identified from the primary and secondary screening are tested in cells using immunofluorescence to monitor global H3K4 tri-methylation as a measure of KDM5A/B inhibition. Early Translation Branch (ETB) National Center for Advancing Translational Sciences (NCATS), Rockville, MD National Institute of Health (NIH), Bethesda, Maryland [1] Sakurai, M et al. A miniaturized screen for inhibitors of Jumonji histone demethylases. Mol Biosyst. 2010 Feb;6(2):357-64. doi: 10.1039/b912993f. Epub 2009 Oct 8.
Materials: 1536-well Black, solid bottom, medium binding assay plate is purchased from Greiner Bio-one. The enzymes (KDM5B) and substrate (H3K4me3/2) are provided by the principal investigators. The buffer for this assay is composed of 50mM HEPES at pH 7.5 with 0.01% Tween-20. FDH coupled Demethylase qHTS protocol: Three microliter enzyme mix (buffer + 200nM KDM5BDeltaAP final concentration) is dispensed into the assay plate using the BioRAPTR Flying Reagent Dispenser (FRD; […]). Compound (at various final concentration) and control solution is pin transferred to the assay plate using the Kalypsys 1536-pin tool apparatus. The assay plate is incubated for 10 min at room temperature followed by addition of 1uL substrate mix (buffer + 100uM ascorbic acid, 50uM ferrous ammonium sulfate, 12.5uM H3K4Me3, 25uM a-ketoglutarate, 0.25 mM NAD+, 0.25 U/mL formaldehyde dehydrogenase using the FRD yielding a total reaction volume of 4 uL. Initial fluorescence (Read1) is detected using the PerkinElmer ViewLux plate reader equipped with 340 nm excitation and 450 nm emission filters. The final fluorescence (Read2) signal is obtained after 30 min of room temperature incubation. Delta RFU is calculated (Read2 - Read1) and is used to generated dose response curves.
Further: nearly all actives have a fitted effect of over 70% in size.
Potency means the concentration at half of the fitted maximal effect.
Wherever activity change, negative = inhibition is given: 0% is about no effect.

Sequence of Lysine-specific demethylase 5B (Homo sapiens) (Q9UGL1 whole entry, looked up): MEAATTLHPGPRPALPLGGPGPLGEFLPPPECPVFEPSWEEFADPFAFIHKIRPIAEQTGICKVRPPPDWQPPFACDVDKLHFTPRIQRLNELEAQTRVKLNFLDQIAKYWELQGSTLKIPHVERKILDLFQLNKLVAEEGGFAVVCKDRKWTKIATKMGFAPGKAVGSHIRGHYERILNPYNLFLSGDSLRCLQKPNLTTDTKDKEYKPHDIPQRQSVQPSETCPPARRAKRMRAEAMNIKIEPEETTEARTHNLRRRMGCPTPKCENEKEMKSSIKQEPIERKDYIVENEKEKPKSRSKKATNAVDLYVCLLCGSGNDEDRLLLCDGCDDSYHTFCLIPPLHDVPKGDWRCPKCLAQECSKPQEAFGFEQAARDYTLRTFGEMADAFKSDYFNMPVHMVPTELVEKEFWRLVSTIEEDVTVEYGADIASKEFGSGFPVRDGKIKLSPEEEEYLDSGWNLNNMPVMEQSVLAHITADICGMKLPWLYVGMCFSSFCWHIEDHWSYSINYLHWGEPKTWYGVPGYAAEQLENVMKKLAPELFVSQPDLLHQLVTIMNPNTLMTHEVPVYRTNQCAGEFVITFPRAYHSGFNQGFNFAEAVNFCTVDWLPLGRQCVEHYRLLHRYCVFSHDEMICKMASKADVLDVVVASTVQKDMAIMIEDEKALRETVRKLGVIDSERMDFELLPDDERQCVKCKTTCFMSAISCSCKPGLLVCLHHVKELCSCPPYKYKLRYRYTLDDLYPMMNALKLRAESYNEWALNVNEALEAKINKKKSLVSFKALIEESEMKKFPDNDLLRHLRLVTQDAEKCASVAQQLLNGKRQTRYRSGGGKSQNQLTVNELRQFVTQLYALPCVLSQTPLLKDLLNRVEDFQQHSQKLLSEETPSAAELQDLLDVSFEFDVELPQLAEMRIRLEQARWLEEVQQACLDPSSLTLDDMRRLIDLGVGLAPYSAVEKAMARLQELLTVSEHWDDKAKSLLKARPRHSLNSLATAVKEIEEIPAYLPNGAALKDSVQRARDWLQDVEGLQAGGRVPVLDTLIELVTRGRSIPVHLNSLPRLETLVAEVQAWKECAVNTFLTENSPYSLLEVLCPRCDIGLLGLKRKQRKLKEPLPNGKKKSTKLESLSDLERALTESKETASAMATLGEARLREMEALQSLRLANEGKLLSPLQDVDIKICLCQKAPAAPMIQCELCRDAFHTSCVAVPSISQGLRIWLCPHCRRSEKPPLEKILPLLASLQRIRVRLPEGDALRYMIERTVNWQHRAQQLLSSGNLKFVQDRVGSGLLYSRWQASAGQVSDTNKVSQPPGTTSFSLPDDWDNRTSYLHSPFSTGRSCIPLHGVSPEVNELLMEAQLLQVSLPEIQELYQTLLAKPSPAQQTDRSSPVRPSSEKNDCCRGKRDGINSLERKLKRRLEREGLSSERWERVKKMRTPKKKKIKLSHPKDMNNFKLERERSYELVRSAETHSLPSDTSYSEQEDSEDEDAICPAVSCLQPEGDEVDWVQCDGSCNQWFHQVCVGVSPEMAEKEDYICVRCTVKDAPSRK

Potency, active:
CCN1CCN(C(=O)Cn2nc(C)c3sc(-c4ccccc4)nc3c2=O)CC1 22.4 µM
Cc1nn(-c2ccc(C(C)(C)C)cc2)c(C)c1[C@@H]1C=C[C@@H](NC(=O)c2ccco2)C1 31.6 µM
CCOC(=O)C(C)Oc1cccn2c(=O)c(-c3cc(C)n(-c4cccc(F)c4)n3)c(C)nc12 (centres undefined) 25.1 µM
CCc1noc(-c2cccn3c(CNC(=O)C(CC)c4ccccc4)nnc23)n1 (centres undefined) 28.2 µM
O=C(CCNc1cnc2cnccn12)NC1CCN(Cc2ccccc2)CC1 22.4 µM
COc1cccc(-c2cc(C(=O)NCc3cc(C)on3)c3c(c2)N(C)CCO3)c1OC 28.2 µM
CNc1ncc(C(=O)N[C@@H]2COCC[C@@H]2OCc2c(C)noc2C)cn1 28.2 µM
O=C(NCc1ccccc1C(F)(F)F)c1cc2n(n1)CC(c1ccc3c(c1)OCO3)OC2 (centres undefined) 31.6 µM
O=C(NC1CC1)c1ccc2c(c1)C1(CCN(CC3CC3)C1)CN2Cc1ccccc1 (centres undefined) 31.6 µM
COc1ccccc1C(=O)N1CCCN(c2nnc3ccccn23)CC1 31.6 µM

Potency, inactive:
Cc1nc(C(=O)N2CC[C@H](N3CCN(C)CC3)[C@H](CCCO)C2)cs1
CCc1ccc(CNC(=O)C2CCN(c3nn4cc(-c5ccc(F)cc5)nc4s3)CC2)cc1

Activity change, negative = inhibition, inactive:
Cc1oc2ccn(Cc3cccc(F)c3)c(=O)c2c1C(=O)NCc1cccnc1 1.67%
O=C(Nc1ccc(F)cc1F)c1ccc2c(c1)n(Cc1cccc(F)c1)c(=O)c1ccnn12 -0.702%
Cc1ccccc1NC(=O)Cn1c(=O)n(Cc2ccco2)c(=O)c2ccc(C(=O)NC3CCCC3)cc21 -27.5%
CCCCc1ccc(C(=O)NCc2cccnc2)cc1 12.1%
Cn1c(=O)c2c(nc(SCC(=O)Nc3ccccc3F)n2Cc2ccccc2)n(C)c1=O -9.27%
COCCCNC(=O)c1ccc2c(c1)n(Cc1cccc(OC)c1)c(=O)c1ccnn12 -15%
O=C(O)Cc1ccc(NC(=O)Nc2cccc3ccccc23)cc1 19.1%
CCc1ccc(CN(C(=O)c2cc(=O)c3cc(C)cc(C)c3o2)C2CCS(=O)(=O)C2)cc1 (centres undefined) -0.964%
COc1cc(C(=O)OC2CCCCC2=O)ccc1OCc1ccccc1Cl (centres undefined) -12.3%
COc1ccccc1C(=O)NCCC(=O)N(C)Cc1cccnc1 15.8%
CC(C)Oc1ccc(/C(O)=C2\C(=O)C(=O)N(c3nccs3)C2c2cccc(Br)c2)cc1 (centres undefined) -24%
Cc1ccnc(N2CCCC(C(=O)NC3CC3)C2)n1 (centres undefined) -15%
COC(=O)C1CCN(C(=O)CC[C@H]2CNC(=O)[C@@H]3[C@@H](CCN3Cc3cccs3)N2C)CC1 -14.8%
COc1cccc(CC(=O)NC2CCN(c3cn[nH]c(=O)c3)CC2)c1 -1.04%
COC(=O)c1ccc(C(=O)OCc2nc(N)c3ccccc3n2)cc1 8.43%
CCOC(=O)c1ccc(NC(=O)CCn2ccn3nc4c(c3c2=O)CCCC4)cc1 34.2%
COc1ccc(OC)c(NC(=O)Cn2ccc3ccc(Cl)cc32)c1 9.43%
O=C(NCc1ccc(F)cc1F)c1nnn2c1COC(c1ccc(Br)cc1)C2 (centres undefined) -7.79%
O=c1oc2ccccc2c(N2CCCC2)c1NS(=O)(=O)c1cccc(F)c1 19.2%
O=C(Nc1ccc(-n2cccn2)cc1)C1CCN(Cc2ccsc2)CC1 23.1%
Cc1ncc(CO)c2cc(-c3nc(-c4ccccc4F)no3)c(=O)oc12 9.15%
O=C1NC(C(=O)NCc2ccccn2)Cn2cccc21 (centres undefined) -25.1%
Cc1c(-c2ccccc2)oc2c(C(=O)N3CCN(C(=O)c4ccccc4)CC3)cccc2c1=O -12.4%
c1ccc(CNCc2cccc3ccccc23)cc1 -14.2%
CCOC(=O)N1CCC(NC(=O)CS(=O)Cc2nc(-c3ccccc3F)oc2C)CC1 (centres undefined) 4.01%
CC(OC(=O)CCCc1c[nH]c2ccccc12)C(=O)NC(N)=O (centres undefined) -1.4%
Cn1cc(CC(=O)N2CCCc3ncc(C(=O)N4CCCC[C@@H]4c4ccccc4)cc32)c2ccccc21 -17.3%
COc1ccc(C)cc1CN1CCN(C(=O)Nc2cccc(C)c2)CC1 12.6%
C=CCN(CC=C)S(=O)(=O)c1cccc2nsnc12 -8.56%
Cc1ccc(S(=O)(=O)N2CCN(C)CC2)cc1C(=O)NC1CCCCC1 23.1%
CCn1ccc2cc(S(=O)(=O)N3CCC(C(=O)N4CCN(C)CC4)CC3)ccc21 6.11%
CC/C(=N/N=C(/CC)c1ccccc1)c1ccccc1 23.2%
CC(C)Cc1nc2cccnc2n1C1CCN(S(=O)(=O)c2ccc(Cl)s2)CC1 5.36%
Cc1cccc(C)c1NC(=O)CSc1nc2c(cc1C#N)CCCC2 16.6%
O=S(=O)(c1ccccc1Cl)N1CCN(C/C=C/c2ccccc2)CC1 -10.1%
O=C(NCCCNC(=O)c1nc2ccccc2c(=O)[nH]1)c1cccnc1 1.07%
C=CCNC(=O)C[C@@H]1CCN(C(=O)c2cccnc2)C[C@@H]1CC 26% [at 86.2 µM]
N#CCCN1CCN(C(=O)c2cn3ccnc(-c4ccc(F)cc4)c3n2)CC1 -25.6%
CC(C)NC(=O)CN(C)CC(O)COc1ccc(Cl)cc1 (centres undefined) -11.6%
O=C(c1ccnc(-c2nnc3ccc(N4CCOCC4)nn23)c1)N1CCCCC1 -40.3% [at 86.2 µM]
O=C(Cc1ccc(F)cc1)NC1CCN(c2cc(-c3ccc(Cl)cc3)[nH]n2)CC1 -21.9%
O=C(O)CC/C(=C/c1cccc(Oc2ccc(Cl)cc2)c1)c1nc2ccccc2s1 344%

Reference: PubChem BioAssay AID1347165 (National Center for Advancing Translational Sciences (NCATS), 2019)
